Tgondii IFNg: T. gondii growth inhibition with IFN-gamma, primary screen, cell-based; Toxoplasma gondii growth in IFN-gamma-treated host cells; hits give low values; activity change, negative = inhibition, % (no concentration beside the values); 3.8% of 69,000 active; AID 1259416, 2018; in the data active = activity change below about -70%, passing the limit was not always enough;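 also: host cells are HeLa cells infected with Toxoplasma gondii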
The depositor's hits bear a star; i = inactive. The full list was thinned out, with hits kept by preference.

SMILES	Tgondii IFNg
CC(C)C(=O)N1CCCn2cnc(CN3CCCC3=O)c2C1	2
CC(C)CNC(=O)c1nc2c(s1)CCN(C(=O)NCc1ccccc1)CC2	-84*
COc1ccc(C(=O)NCCc2csc(-c3ccc(Cl)cc3)n2)cc1	-58
C=CCNc1nc(NCC=C)nc(N2CCN(C(c3ccc(F)cc3)c3ccc(F)cc3)CC2)n1	-72*
CN(Cc1ccc(C(=O)O)cc1)Cc1nc2ccccc2n1C	-1
COc1ccc(C2CCCN2CC(O)c2cccs2)c(OC)c1 (stereo not given)	153
O=C(Cn1ncc2c(N3CCCC3)ncnc21)NCc1ccc(Br)cc1	61
O=C(O)CCCN1CCC(O[C@@H](c2ccc(Cl)cc2)c2ccccn2)CC1	34
C=CCN1CC2(CCN(Cc3cnn(C)c3)CC2)OCC1=O	2
O=C(Nc1nc2ccccc2s1)c1cncc(NS(=O)(=O)c2ccc(F)cc2)c1	-36
CCc1cnc(N2[C@H](C#N)[C@H](c3ccc(C#Cc4ccccc4F)cc3)[C@@H]2CO)s1	-57
COc1cccc(CNc2ncc(-c3ccncc3)c(-c3cccs3)n2)c1	-52
Cc1nc(C)c(C(=O)Nc2ccc3c(c2)CN(Cc2ccccc2)C3)o1	0
COc1ccccc1-c1nc(Cn2nnc(C(=O)Nc3cccc(C(F)(F)F)c3)c2C)c(C)o1	302
CCN1C(=O)C2(CCN(S(C)(=O)=O)CC2)CC12CCN(C(=O)Nc1ccccc1)CC2	166
O=C1COC2(CCN(C(=O)c3ccco3)CC2)CN1CC1CC1	4
CCOc1ccc2oc(=O)cc(CN(CCCN3CCOCC3)Cc3ccco3)c2c1	27
CN(C)C(=O)COCC1CC2(CCN(Cc3cnn(C)c3)CC2)CO1 (stereo not given)	-32
COc1cccc(-n2cnc3ccccc32)n1	-90*
COc1cncc(C(=O)Nc2ccc(F)cc2F)c1	-41
Cc1nc2ncc(C(=O)NCCCc3ccccc3Cl)c(=O)n2[nH]1	8
CN(Cc1ccccc1N1CCOCC1)C(=O)Cn1nnc(-c2ccccc2)n1	-12
O=c1cc(-c2ccc(O)cc2)oc2ccc(O)cc12	-87*
CCn1ncc(Cl)c1C(=O)N1CCn2nc(C(=O)NC3CC3)cc2C1	116
Cc1ccc(NC(=O)c2ccccc2C)c(NC(=O)C(C)(C)O)c1	205
SMILES	Tgondii IFNg
Cc1ccc(-c2cn[nH]c2C2CCCN(C(=O)c3ccc[nH]3)C2)cc1 (stereo not given)	-92*
COc1cccc(NC(=O)c2ccnn2-c2ccc3ccccn23)c1	-14
CCn1ncnc1CN1CCC(CNC(=O)c2cccc(C)n2)C1 (stereo not given)	9
CC1=C(C(=O)Nc2ccc(Cl)cc2)C2(CCN(Cc3ccccc3)CC2)OC1=O	-30
CN(C)CC[C@H](CSc1ccccc1)Nc1ccc(S(=O)(=O)NC(=O)c2ccc(N3CCN(Cc4ccccc4-c4ccc(Cl)cc4)CC3)cc2)cc1[N+](=O)[O-]	-76*
CCOc1ccc(-c2noc(-c3c(O)c4ccccc4n(CC)c3=O)n2)cc1	60
Cc1nc(-c2ccc(F)cc2)sc1CCNC(=O)C(=O)Nc1cccc(F)c1	33
Cc1noc(CN(C)Cc2cc3cc4c(cc3[nH]c2=O)CCC4)n1	-5
Cc1cc(=O)oc2cc(CN3CCCC(Cn4ccnc4)C3)ccc12 (stereo not given)	-2
COc1cccc(-n2cc(CN(C)CCC(F)(F)F)cn2)c1	47
O=C1CC(C(=O)N2CCOCC2)CN1CCc1c[nH]c2ccc(Cl)cc12 (stereo not given)	418
COc1cccc(-c2cc(C(=O)Nc3cnn(Cc4cccc(F)c4)c3)on2)c1	-96*
Cc1ccc(CNc2nc(-c3nnc(-c4ccccc4)o3)nc3ccccc23)o1	-14
CNC(=O)CN1CCCn2cnc(COCC(=O)N(C)C)c2C1	1
COc1ccc2[nH]c(C(=O)NC(C)c3ccc4c(c3)CCCO4)c(NC(C)=O)c2c1 (stereo not given)	15
CS(=O)(=O)N1CCO[C@@H]2CN(C(=O)Cc3ccccn3)CC[C@H]2C1	-39
COc1ccc(OCC(=O)N2CCC3(CC2)Nc2cc(C)ccc2-n2cccc23)cc1	31
COc1cccc(-n2c(=O)c(C(=O)NC3CCCCC3)c(O)c3cccnc32)c1	-63
COC(=O)[C@@H]1CCCN1Cc1nc(-c2cc(OC)c3c(c2)OCO3)oc1C	-42
c1ccc(-n2ncc3c(NC4CCCCCCCCCCC4)ncnc32)cc1	30
O=C(c1ccc2c(c1)OCO2)N1CCc2c([nH]c3ccccc23)C1c1ccc(Cl)cc1 (stereo not given)	-83*
O=c1[nH]cnc2c1sc1nc(-c3ccccc3)cc(-c3ccccc3)c12	-9
CCOC(=O)C(NC(=O)c1ccccc1Cl)(Nc1ccc(C)cc1)C(F)(F)F (stereo not given)	195
C=CCN1CC[C@H]2[C@@H]1CCN2S(=O)(=O)Cc1ccccc1	5
O=C1N(Cc2ccccc2)C(=O)C2(CCN(Cc3ccsc3)CC2)N1CCc1ccccc1	-64
SMILES	Tgondii IFNg
Cc1cc(Cc2cccc(F)c2)cc(C2CCN(C(=O)c3n[nH]c4c3CCCCC4)CC2)n1	-111*
CCCCCCCc1ccc(C(=O)NC(=S)Nc2cc(C)on2)cc1	-92*
CC(=O)Nc1nnc(SCC(=O)Nc2nccs2)s1	-3
c1ccc(CSc2nnc3c(n2)[nH]c2ccccc23)cc1	-68
Cc1nc2c(C)cccc2cc1C(=O)n1nc(C)c(C(NC(N)=O)c2ccccc2)c1C (stereo not given)	-48
CCNC(=O)C1CCN(C(=O)CCSCc2ccc(F)cc2)C1 (stereo not given)	-4
CO[C@@H]1CN(C)C(=O)c2cc(NC(=O)Nc3c(C)noc3C)ccc2OC[C@H](C)NC[C@@H]1C	-76*
CC1CCN(C(=O)Cn2c(=O)ccc3cc(S(=O)(=O)N4CCC(C)CC4)ccc32)CC1	12
O/N=C/c1ccc(-c2ccc(O)c(F)c2)c(Cl)c1O	-87*
COc1ccc(Cl)cc1NC(=O)N1CCc2c(nc(C)[nH]c2=O)C1	4
COCC(=O)N1C[C@@H](C)[C@H](OC)CN(C)C(=O)c2ccc(NC(=O)c3ccc(-c4ccccc4)cc3)cc2OC[C@H]1C	-103*
O=C(Nc1ccc(Cl)cc1)Nc1ccc(Cl)c(C(F)(F)F)c1	-77*
CC(=O)N1CCc2nnc(C3CCCN3Cc3cccc(C)c3)n2CC1 (stereo not given)	-4
COc1ccc(C(=O)NCCc2sc(-c3ccccc3)nc2C)cc1OC	i
O=C(c1ccccc1Cl)N(c1ccc(Cl)nn1)C1CCCCC1	13
c1ccc(Cn2cc(-c3cccc(CN4CCOCC4)c3)cn2)cc1	-7
Cc1ccc(-c2cc(C(F)(F)F)nn2-c2ccc(S(N)(=O)=O)cc2)cc1	-63
Cc1ccc(S(=O)(=O)NCCc2csc(-c3ccc(Cl)cc3)n2)cc1	-65
Cc1cc(C)cc(NC(=O)N2CCC3(CC2)NC(=O)c2cc(F)ccc2N3C)c1	19
CCOc1ccccc1NS(=O)(=O)c1cccs1	3
COC(=O)c1sccc1NC(=O)c1nc(-c2ccc(C)cc2)n2c1CCCCC2	-97*
CN1CCC2(CC1)N=C(c1ccccc1O)CC(c1ccccc1O)N2 (stereo not given)	32
S=c1sc2ccccc2n1CCn1c(=S)sc2ccccc21	23
C=CCN1C[C@H]2CN(C(=O)c3ccc(C)nc3)CCC[C@]2(C(=O)O)C1	-9
COc1c(C)c2c(c(O)c1C/C=C(\C)CCC(=O)OCCN1CCOCC1)C(=O)OC2	-76*
